According to PubChem BioAssay (EPA / NIEHS):
Inconclusive results are not listed. Calls of active or inactive are those of the source. The calls were made as follows, unless noted: active = hit-call score of the fitted dose curve at least 0.9, where 1 is the maximum; inconclusive = response in the unintended direction; inactive = score below 0.9.

Experiments:
[1] = ATG_TGFb_CIS: Attagene CIS-FACTORIAL HepG2 Assay for human Transforming Growth Factor (TGF) (AID 2282967; active = hit-call score of the fitted dose curve at least 0.9, where 1 is the maximum; inactive = score below 0.9); settings: HepG2 Attagene CIS TGFb reporter, mRNA transcription; actives raise or lower the signal
Outline: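 Bidirectional fitting relative to DMSO gave the endpoint. Underlying data: reporter mRNA from HepG2 cells carrying transiently transfected cis-regulated reporter constructs, harvested 24 h after dosing and analyzed by RT-PCR and capillary electrophoresis.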

[2] = molecular target: Nuclear receptor subfamily 1 group I member 3 (Homo sapiens) (UniProt Q14994); assay: ATG_CAR_TRANS: Attagene TRANS-FACTORIAL HepG2 Assay for human Constitutive Androstane Receptor (CAR) (AID 2282969); settings: HepG2 Attagene TRANS-FACTORIAL CAR reporter;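 also: activators raise reporter mRNA above DMSO so AC50 marks induction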
Sequence of Nuclear receptor subfamily 1 group I member 3 (Homo sapiens) (Q14994 whole entry, looked up, the tested form may be a part): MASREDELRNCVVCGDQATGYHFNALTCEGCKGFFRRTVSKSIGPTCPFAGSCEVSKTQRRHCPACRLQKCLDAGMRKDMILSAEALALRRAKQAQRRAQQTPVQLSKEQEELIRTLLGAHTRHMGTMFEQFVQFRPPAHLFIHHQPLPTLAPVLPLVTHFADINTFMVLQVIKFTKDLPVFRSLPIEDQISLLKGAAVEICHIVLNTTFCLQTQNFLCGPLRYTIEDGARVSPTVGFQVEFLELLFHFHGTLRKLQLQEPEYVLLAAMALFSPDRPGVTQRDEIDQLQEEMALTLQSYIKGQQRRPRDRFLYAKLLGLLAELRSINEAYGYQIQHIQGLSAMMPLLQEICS
Outline: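 HepG2 cells transiently transfected with GAL4-UAS reporter units; TRANS format reads activity of exogenous chimeric NR-Gal4 protein. After 24 h dosing, reporter mRNA quantified by RT-PCR, 6-FAM labelling and capillary electrophoresis; gain of signal fitted against DMSO.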

[3] = molecular target: X-box-binding protein 1 (Homo sapiens) (UniProt P17861); assay: ATG_Xbp1_CIS: Attagene CIS-FACTORIAL HepG2 Assay for human X-box Binding Protein 1 (XBP1) (AID 2282972; active = hit-call score of the fitted dose curve at least 0.9, where 1 is the maximum; inactive = score below 0.9); settings: HepG2 XBP1 cis-element reporter, Attagene multiplex; actives raise or lower the signal
Sequence of X-box-binding protein 1 (Homo sapiens) (P17861 whole entry, looked up): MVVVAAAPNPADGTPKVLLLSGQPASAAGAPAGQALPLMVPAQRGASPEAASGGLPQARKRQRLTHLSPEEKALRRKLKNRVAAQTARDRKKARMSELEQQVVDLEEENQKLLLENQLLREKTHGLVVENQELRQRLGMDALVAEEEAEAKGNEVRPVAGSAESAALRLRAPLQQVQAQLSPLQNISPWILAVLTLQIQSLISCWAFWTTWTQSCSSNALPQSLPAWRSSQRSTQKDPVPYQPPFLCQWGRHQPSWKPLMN
Outline: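 After a 24-hour chemical exposure of HepG2 cells carrying cis-regulated reporters, reporter mRNA levels are assessed. Quantification uses RT-PCR, 6-FAM labelling and capillary electrophoresis. Gain- or loss-of-signal is fitted against DMSO.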

[4] = ATG_GAL4_TRANS: Attagene TRANS-FACTORIAL HepG2 Assay for GAL4 (Internal Marker) (AID 2282976); settings: HepG2 Attagene TRANS GAL4 internal marker reporter
Outline: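 First, HepG2 cells were transfected with reporter units under GAL4-UAS control. Next, they were treated with chemical for 24 h. Finally, RNA was reverse-transcribed, PCR-amplified, FAM-labelled and resolved by capillary electrophoresis, with induction scored against DMSO.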

[5] = molecular target: Bile acid receptor (Homo sapiens) (UniProt Q96RI1); assay: ATG_FXR_TRANS: Attagene TRANS-FACTORIAL HepG2 Assay for Farnesoid X Receptor (FXR) (AID 2282979); settings: HepG2 Attagene TRANS FXR-GAL4 reporter transcription;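 also: hits raise reporter mRNA above DMSO so AC50 marks FXR activation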
Outline: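 Transient transfection of HepG2 with multiplexed GAL4-UAS reporter units; exogenous FXR-GAL4 chimera. Dose 24 h → TriZol RNA → oligo(dT) RT → PCR, 6-FAM primer extension, HpaI cut → CE. Gain vs DMSO.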

[6] = molecular target: Oxysterols receptor LXR-alpha (Homo sapiens) (UniProt Q13133); assay: ATG_LXRa_TRANS: Attagene TRANS-FACTORIAL HepG2 Assay for human Liver X Receptor alpha (LXRa) (AID 2282980); settings: HepG2 Attagene TRANS reporter, LXRa transactivation
Sequence of Oxysterols receptor LXR-alpha (Homo sapiens) (Q13133 whole entry, looked up, the tested form may be a part): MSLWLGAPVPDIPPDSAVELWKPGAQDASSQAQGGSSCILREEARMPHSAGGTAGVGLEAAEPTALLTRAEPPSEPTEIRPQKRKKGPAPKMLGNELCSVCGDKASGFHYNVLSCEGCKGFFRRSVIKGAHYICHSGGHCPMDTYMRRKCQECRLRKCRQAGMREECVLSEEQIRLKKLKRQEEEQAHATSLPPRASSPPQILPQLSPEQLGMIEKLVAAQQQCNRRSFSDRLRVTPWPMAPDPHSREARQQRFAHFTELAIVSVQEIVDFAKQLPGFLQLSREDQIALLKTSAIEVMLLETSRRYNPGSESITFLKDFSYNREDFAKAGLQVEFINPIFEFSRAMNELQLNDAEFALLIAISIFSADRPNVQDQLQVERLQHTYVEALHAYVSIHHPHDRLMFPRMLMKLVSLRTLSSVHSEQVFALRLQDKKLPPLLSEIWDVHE
Outline: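 Transfect HepG2 with GAL4-UAS multiplex reporter constructs (TRANS format, chimeric receptor-GAL4); treat 24 h; extract RNA, reverse-transcribe, PCR-amplify, FAM-label, HpaI-digest; resolve fragments by capillary electrophoresis. Upward response vs DMSO.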

[7] = molecular target: Oxysterols receptor LXR-beta (Homo sapiens) (UniProt P55055); assay: ATG_LXRb_TRANS: Attagene TRANS-FACTORIAL HepG2 Assay for human Liver X Receptor beta (LXRb) (AID 2282981); settings: HepG2 Attagene TRANS GAL4-LXRb reporter, mRNA
Sequence of Oxysterols receptor LXR-beta (Homo sapiens) (P55055 whole entry, looked up, the tested form may be a part): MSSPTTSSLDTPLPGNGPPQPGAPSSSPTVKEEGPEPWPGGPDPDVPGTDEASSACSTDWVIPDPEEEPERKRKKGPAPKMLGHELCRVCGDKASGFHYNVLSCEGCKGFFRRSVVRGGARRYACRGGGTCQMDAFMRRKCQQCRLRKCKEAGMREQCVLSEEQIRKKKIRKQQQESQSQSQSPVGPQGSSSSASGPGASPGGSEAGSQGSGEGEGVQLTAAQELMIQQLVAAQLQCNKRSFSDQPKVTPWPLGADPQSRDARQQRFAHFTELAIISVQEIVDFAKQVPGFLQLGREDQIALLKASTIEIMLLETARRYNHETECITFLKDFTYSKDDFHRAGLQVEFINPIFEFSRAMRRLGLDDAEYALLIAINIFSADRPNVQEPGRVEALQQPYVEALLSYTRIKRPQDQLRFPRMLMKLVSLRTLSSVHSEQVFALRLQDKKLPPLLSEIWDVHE
Outline: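 Gain-of-signal mRNA reporter endpoint, DMSO as negative control. Transiently transfected HepG2 cells carrying the NR-Gal4 chimera and GAL4-UAS reporter units were treated 24 h; transcripts quantified by RT-PCR and capillary electrophoresis fluorescence.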

[8] = molecular target: Hepatocyte nuclear factor 4-alpha (Homo sapiens) (UniProt P41235); assay: ATG_HNF4a_TRANS: Attagene TRANS-FACTORIAL HepG2 Assay for human Hepatocyte Nuclear Factor 4 alpha (HNF4a) (AID 2282982); settings: HepG2 HNF4a transactivation reporter, mRNA readout
Sequence of Hepatocyte nuclear factor 4-alpha (Homo sapiens) (P41235 whole entry, looked up, the tested form may be a part): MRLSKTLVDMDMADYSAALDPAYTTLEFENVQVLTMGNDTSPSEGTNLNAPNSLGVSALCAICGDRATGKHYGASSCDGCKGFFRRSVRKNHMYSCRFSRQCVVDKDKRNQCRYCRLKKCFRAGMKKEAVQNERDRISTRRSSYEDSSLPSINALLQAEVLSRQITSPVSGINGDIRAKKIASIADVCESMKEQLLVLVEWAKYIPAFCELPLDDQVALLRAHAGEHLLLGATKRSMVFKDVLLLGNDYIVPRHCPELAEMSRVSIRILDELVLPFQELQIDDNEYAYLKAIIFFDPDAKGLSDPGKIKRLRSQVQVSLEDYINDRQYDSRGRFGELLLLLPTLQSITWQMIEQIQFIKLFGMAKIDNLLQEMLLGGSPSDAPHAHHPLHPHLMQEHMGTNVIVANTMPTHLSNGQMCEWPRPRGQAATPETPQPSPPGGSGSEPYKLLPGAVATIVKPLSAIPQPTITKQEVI
Outline: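 Gain-of-signal mRNA induction, relative to DMSO vehicle, was read after 24 h compound treatment of HepG2 cells bearing transfected GAL4-UAS reporters. Detection used RT-PCR, 6-FAM primer extension and capillary electrophoresis.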

[9] = ATG_M_06_TRANS: Attagene TRANS-FACTORIAL HepG2 Assay for M06 Transcription Factor (Internal Marker) (AID 2282983); settings: HepG2 Attagene TRANS M06 internal marker reporter
Outline: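 Transfect HepG2 with MRTUs → dose compounds 24 h → isolate RNA, oligo(dT) RT → PCR with reporter primers → 6-FAM primer extension → HpaI digest → CE fragment analysis. Positive direction vs DMSO.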

[10] = molecular target: Nuclear receptor subfamily 4 group A member 2 (Homo sapiens) (UniProt P43354); assay: ATG_NURR1_TRANS: Attagene TRANS-FACTORIAL HepG2 Assay for human Nuclear Receptor Related Protein 1 (NURR1) (AID 2282985); settings: HepG2 Attagene TRANS reporter, mRNA readout
Sequence of Nuclear receptor subfamily 4 group A member 2 (Homo sapiens) (P43354 whole entry, looked up): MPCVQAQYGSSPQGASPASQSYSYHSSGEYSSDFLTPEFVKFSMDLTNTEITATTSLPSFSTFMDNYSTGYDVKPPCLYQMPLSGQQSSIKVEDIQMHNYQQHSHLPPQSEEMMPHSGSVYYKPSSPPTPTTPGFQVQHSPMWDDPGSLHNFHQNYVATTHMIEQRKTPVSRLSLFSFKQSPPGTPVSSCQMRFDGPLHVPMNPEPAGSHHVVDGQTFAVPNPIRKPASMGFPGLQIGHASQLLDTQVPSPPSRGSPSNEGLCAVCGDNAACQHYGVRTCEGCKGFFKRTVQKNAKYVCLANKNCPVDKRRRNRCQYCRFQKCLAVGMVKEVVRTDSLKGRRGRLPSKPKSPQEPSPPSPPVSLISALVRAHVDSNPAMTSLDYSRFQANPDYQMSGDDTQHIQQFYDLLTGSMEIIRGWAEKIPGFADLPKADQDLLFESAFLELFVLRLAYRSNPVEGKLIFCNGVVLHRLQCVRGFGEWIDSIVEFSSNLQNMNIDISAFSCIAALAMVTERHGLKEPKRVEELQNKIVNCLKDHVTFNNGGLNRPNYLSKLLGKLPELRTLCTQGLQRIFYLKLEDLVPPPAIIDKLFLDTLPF
Outline: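 HepG2 / transient MRTU transfection / 24 h compound exposure / RT-PCR + CE fluorescence of reporter mRNA / gain-of-signal vs DMSO.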

[11] = molecular target: Transcriptional activator Myb (Homo sapiens) (UniProt P10242); assay: ATG_Myb_CIS: Attagene CIS-FACTORIAL HepG2 Assay for human Myeloblastosis (Myb) Proto-Oncogene Transcription Factor (AID 2282986; active = hit-call score of the fitted dose curve at least 0.9, where 1 is the maximum; inactive = score below 0.9); settings: HepG2 Attagene CIS-FACTORIAL Myb reporter transcription; actives raise or lower the signal
Sequence of Transcriptional activator Myb (Homo sapiens) (P10242 whole entry, looked up): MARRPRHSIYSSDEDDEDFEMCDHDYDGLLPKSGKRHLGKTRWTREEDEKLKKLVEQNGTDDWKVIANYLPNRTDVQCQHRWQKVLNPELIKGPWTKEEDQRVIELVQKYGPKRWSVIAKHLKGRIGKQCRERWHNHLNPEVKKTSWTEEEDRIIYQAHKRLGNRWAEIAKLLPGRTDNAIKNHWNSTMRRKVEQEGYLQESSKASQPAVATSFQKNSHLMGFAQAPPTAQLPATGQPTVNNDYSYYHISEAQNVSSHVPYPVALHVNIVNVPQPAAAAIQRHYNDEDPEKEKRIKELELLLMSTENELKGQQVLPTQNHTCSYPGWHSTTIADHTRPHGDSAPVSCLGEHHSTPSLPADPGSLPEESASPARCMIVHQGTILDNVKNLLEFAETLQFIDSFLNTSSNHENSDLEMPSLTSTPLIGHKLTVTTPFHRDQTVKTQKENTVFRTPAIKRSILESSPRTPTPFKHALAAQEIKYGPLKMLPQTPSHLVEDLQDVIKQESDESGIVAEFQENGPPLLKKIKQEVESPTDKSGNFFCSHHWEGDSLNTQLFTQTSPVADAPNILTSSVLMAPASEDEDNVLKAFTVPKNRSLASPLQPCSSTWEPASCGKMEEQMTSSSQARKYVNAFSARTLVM
Outline: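 HepG2, transient MRTU transfection (cis-element promoters, endogenous TF activity), 24 h compound exposure. Readout: reporter mRNA via RT-PCR, 6-FAM labeling, HpaI digest, capillary electrophoresis. Gain/loss fit vs DMSO.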

[12] = molecular target: Nuclear respiratory factor 1 (Homo sapiens) (UniProt Q16656); assay: ATG_NRF1_CIS: Attagene CIS-FACTORIAL HepG2 Assay for human Nuclear Respiratory Factor 1 (NRF1) Orphan Gene (AID 2282987; active = hit-call score of the fitted dose curve at least 0.9, where 1 is the maximum; inactive = score below 0.9); settings: HepG2 NRF1 cis-element reporter, Attagene multiplex; actives raise or lower the signal
Sequence of Nuclear respiratory factor 1 (Homo sapiens) (Q16656 whole entry, looked up): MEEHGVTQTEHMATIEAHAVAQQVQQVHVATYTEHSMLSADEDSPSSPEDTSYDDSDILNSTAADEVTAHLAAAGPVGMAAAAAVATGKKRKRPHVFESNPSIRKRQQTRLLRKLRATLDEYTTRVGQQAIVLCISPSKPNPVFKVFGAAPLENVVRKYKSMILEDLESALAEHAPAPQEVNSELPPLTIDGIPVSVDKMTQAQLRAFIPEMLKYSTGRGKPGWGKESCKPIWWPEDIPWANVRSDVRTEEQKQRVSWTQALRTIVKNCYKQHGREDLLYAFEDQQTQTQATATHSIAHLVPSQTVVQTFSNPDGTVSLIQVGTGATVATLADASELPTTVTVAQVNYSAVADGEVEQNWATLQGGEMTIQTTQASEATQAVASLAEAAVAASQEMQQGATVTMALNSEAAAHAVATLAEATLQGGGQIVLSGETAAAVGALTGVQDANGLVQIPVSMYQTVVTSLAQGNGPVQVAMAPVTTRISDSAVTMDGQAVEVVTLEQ
Outline: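 Endogenous NRF1-driven reporter transcription measured in transiently transfected human HepG2 liver cells. Readout: reporter mRNA by RT-PCR and capillary electrophoresis with fluorescence detection, 24 h post-dosing. Gain or loss of signal fitted relative to DMSO baseline.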

[13] = molecular target: Estrogen receptor (Homo sapiens) (UniProt P03372); assay: ATG_ERa_TRANS: Attagene TRANS-FACTORIAL HepG2 Assay for human Estrogen Receptor alpha (ERa) (AID 2282970); settings: HepG2 Attagene TRANS ERa GAL4 reporter, mRNA
Sequence of Estrogen receptor (Homo sapiens) (P03372 whole entry, looked up, the tested form may be a part): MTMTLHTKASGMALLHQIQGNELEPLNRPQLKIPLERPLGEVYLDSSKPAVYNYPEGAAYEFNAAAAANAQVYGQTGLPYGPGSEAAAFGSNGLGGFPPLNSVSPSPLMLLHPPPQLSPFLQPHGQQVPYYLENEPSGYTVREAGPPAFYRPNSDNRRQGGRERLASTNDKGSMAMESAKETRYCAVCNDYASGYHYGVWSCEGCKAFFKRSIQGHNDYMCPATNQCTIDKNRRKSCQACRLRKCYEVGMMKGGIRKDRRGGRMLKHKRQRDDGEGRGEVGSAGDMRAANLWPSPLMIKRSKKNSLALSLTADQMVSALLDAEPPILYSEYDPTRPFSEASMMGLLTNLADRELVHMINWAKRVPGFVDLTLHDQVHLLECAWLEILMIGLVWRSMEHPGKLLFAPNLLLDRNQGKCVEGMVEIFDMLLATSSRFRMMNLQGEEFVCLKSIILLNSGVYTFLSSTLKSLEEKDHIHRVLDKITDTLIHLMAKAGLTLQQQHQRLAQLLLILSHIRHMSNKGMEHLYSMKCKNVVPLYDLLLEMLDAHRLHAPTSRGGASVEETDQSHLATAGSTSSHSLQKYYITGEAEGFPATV
Outline: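 Human liver HepG2, transient transfection of multiple GAL4-UAS reporter units; TRANS format (exogenous NR-Gal4 chimera). 24 h dosing. Readout: reporter mRNA, RT-PCR, 6-FAM primer extension, HpaI digest, capillary electrophoresis. Positive direction vs DMSO.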

[14] = molecular target: Steroid hormone receptor ERR1 (Homo sapiens) (UniProt P11474); assay: ATG_ERRa_TRANS: Attagene TRANS-FACTORIAL HepG2 Assay for human Estrogen-Related Receptor alpha (ERRa) (AID 2282971); settings: HepG2 Attagene TRANS reporter, ERRa transactivation
Sequence of Steroid hormone receptor ERR1 (Homo sapiens) (P11474 whole entry, looked up, the tested form may be a part): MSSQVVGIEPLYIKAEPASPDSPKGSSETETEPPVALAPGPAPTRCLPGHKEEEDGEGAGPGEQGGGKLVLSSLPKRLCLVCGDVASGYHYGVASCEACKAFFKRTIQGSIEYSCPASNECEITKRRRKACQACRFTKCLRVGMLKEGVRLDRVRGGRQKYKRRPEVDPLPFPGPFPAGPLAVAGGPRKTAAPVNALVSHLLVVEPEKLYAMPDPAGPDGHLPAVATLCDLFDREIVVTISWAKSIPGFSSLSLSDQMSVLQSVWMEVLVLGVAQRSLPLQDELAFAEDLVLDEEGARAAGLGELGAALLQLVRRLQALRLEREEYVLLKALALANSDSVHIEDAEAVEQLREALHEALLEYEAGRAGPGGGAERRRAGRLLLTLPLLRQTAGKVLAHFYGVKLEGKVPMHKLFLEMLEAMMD
Outline: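 Reporter transcript induction was quantified by RT-PCR and capillary electrophoresis of FAM-labelled, HpaI-cut products after 24 h treatment of HepG2 cells carrying transiently transfected GAL4-UAS reporter units and an exogenous ERRa-Gal4 fusion; activity scored as increase over DMSO.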

[15] = ATG_M_19_TRANS: Attagene TRANS-FACTORIAL HepG2 Assay for M19 Transcription Factor (Internal Marker) (AID 2282974); settings: HepG2 Attagene TRANS-FACTORIAL M19 internal marker reporter
Outline: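 24 h chemical exposure of transiently transfected HepG2 (MRTU library). RNA → oligo(dT) RT → PCR → 6-FAM labelling → HpaI cut → CE fluorescence. Positive-direction fit vs DMSO baseline; background internal-marker readout.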

[16] = ATG_M_32_TRANS: Attagene TRANS-FACTORIAL HepG2 Assay for M32 Transcription Factor (Internal Marker) (AID 2282984); settings: HepG2 Attagene TRANS M32 internal marker reporter;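 also: transcript level of a background control reporter unit measured by RT-PCR and capillary electrophoresis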
Outline: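 Capillary electrophoresis of 6-FAM-labelled reporter fragments gives the signal; data fitted for gain over DMSO negative control. Source: HepG2 cells bearing transient multiple reporter transcription units, 24 h exposure.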

[17] = ATG_VDRE_CIS: Attagene CIS-FACTORIAL HepG2 Assay for human Vitamin D Receptor Element (VDRE) (AID 2282968; active = hit-call score of the fitted dose curve at least 0.9, where 1 is the maximum; inactive = score below 0.9); settings: HepG2 VDRE cis-reporter transcription, actives raise or lower the signal
Outline: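 Cell-based multiplexed reporter format in human liver HepG2 cells, 24 h post-dose. Fluorescence from capillary electrophoresis of reporter cDNA gives the signal, with DMSO as negative control and baseline.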

Measured: AC50

CCOP(OCC)OCC
not listed: [13] | [14] | [15] | [16] | [17]
inactive: all other assays above

CCN1CCC2(CC1)COc1cc3c(cc12)N(C(=O)c1ccc(-c2ccc(-c4nnc(C)o4)cc2C)cc1)CC3
active: [7] 1.01 µM
not listed: [8] | [9] | [10] | [17]
inactive: all other assays above

Nc1ccc(N=Nc2ccc(-c3ccc(N=Nc4c(S(=O)(=O)O)cc5cc(S(=O)(=O)O)c(N=Nc6ccccc6)c(O)c5c4N)cc3)cc2)c(N)c1
active: [13] 19.9 µM
not listed: [4] | [5] | [14] | [15] | [16] | [17]
inactive: all other assays above

CCCCCCCCCl
inactive: [1] | [17] | [3] | [6] | [8] | [9] | [10] | [11] | [12]

ClCCBr
not listed: [5] | [7] | [8] | [15] | [17]
inactive: all other assays above

OCC(O)CCl (stereo unspecified)
inactive: [1] | [17] | [3] | [4] | [7] | [9] | [10] | [11] | [12]
